TcdB GH inh = inhibitors of Clostridioides difficile toxin B glycohydrolase | AID 652162 | P18177 | TcdB glycohydrolase enzymatic assay, plate reader | inhibition, % at 9.99 µM | actives 0.24% (n = 350,000); in the data active means inhibition above about 10%
FadD28 FP inh = inhibitors of Mycobacterium tuberculosis FadD28 bisubstrate binding | FadD28 bisubstrate probe binding, fluorescence polarization | inhibition, % at 12.5 µM | actives 0.22% (n = 360,000) | AID 588549; in the data active means inhibition above about 8.5%, passing the limit was not always enough; inconclusive means no clear call, values can overlap the other calls
Mtb hypoxia inh = inhibitors of hypoxia-regulated fluorescent reporter in Mycobacterium tuberculosis; AID 1159583; actives 0.1% (n = 300,000); fluorescence inhibition, % (concentration not given with the values); M. tuberculosis hypoxia-regulated fluorescent reporter, fluorescence; in the data active means fluorescence inhibition mostly above about 23%, no sharp cut-off; inactive means mostly below about 17%
PrP 5UTR inh = inhibition of PrP 5' UTR reporter expression; actives 0.35% (n = 340,000); inhibition, % (test concentration not listed); cell-based PrP 5' UTR mRNA reporter, plate reader; in the data active means inhibition above about 52%
BioA inh = inhibitors of Mycobacterium tuberculosis BioA enzyme | purified M. tuberculosis BioA enzyme, plate reader | inhibition, % at 9.99 µM | actives 0.096% (n = 360,000); in the data active means inhibition above about 40%; inconclusive means no clear call, values can overlap the other calls
PriA SSB inh = inhibitors of Klebsiella pneumoniae PriA binding to SSB C-terminal tail; AlphaScreen SSBct-PriA binding, biotinylated peptide; inhibition, % at 33 µM; actives 0.6% (n = 430,000); in the data active means inhibition mostly above about 37%, no sharp cut-off; inactive means mostly below about 20%
PrP 5UTR single = prion 5' UTR mRNA inhibition, cherry-pick retest. shares compounds with PrP 5UTR inh. cell-based prion protein 5' UTR reporter, plate reader. inhibition, % at 2.5 µM. actives 48% (n = 1,100). AID 504592; in the data active means inhibition above about 54%; inconclusive means no clear call, values can overlap the other calls
Of the large screens only hits and unclear results are named; the others gave an inactive call (follow-up assays come after a bar, where shown). The list is not random: actives were taken first. Their share in the collection is about 1%.

COC(=O)Cc1c(O)ccn(Cc2ccc(OC)c(OC)c2)c1=O	PrP 5UTR inh 63 | PrP 5UTR single inactive
CCCCN(C(=O)c1cccc(-n2cccc2)c1)c1c(N)n(CCC)c(=O)[nH]c1=O	none
CC12CCC3C(CCC4(O)CC(O)CCC34C=NO)C1(O)CCC2C1=COC(=O)C1 (stereo unspecified)	PrP 5UTR inh 89 (no result: Mtb hypoxia inh, BioA inh) | PrP 5UTR single 85
CCOc1ccc(OCC(=O)Nc2nccs2)cc1	PrP 5UTR inh 58 (no result: TcdB GH inh, BioA inh) | PrP 5UTR single inactive
O=C(O)c1cc(-c2ccc(/C=C3\NC(=O)N(c4ccccc4)C3=O)o2)ccc1Cl	none
CN(O)/C=c1/ccc2c(n1)C(=O)C=CC=2	none (no result: TcdB GH inh, Mtb hypoxia inh, PriA SSB inh)
Cc1ccc2c(c1)sc(=NC(=O)c1cccs1)n2C	PrP 5UTR inh 65 (not shown: Mtb hypoxia inh, BioA inh) | PrP 5UTR single inactive
Nc1ccc(Sc2ccc([N+](=O)[O-])cc2)cc1	none (no result: BioA inh)
CN(Cc1ccccc1)C(=O)COC(=O)c1cncc(Br)c1	PrP 5UTR inh 72 (no result: BioA inh) | PrP 5UTR single inactive
CSc1ccc(CN2CCC(Cc3ccccc3)CC2)cc1	none
CCOc1cc(N2CCOCC2)c(OCC)cc1NC(=O)Cn1[nH]c(=O)c2ccccc2c1=O	none (no result: TcdB GH inh, BioA inh)
C[C@@H]1CN([C@@H](C)CO)C(=O)CCCn2nncc2CO[C@H]1CN(C)S(=O)(=O)c1ccccc1	none (no result: Mtb hypoxia inh, PrP 5UTR inh, PriA SSB inh)
CN(C)c1ccc(Nc2nc(N)c3ccccc3n2)cc1	PrP 5UTR inh 77 (no result: Mtb hypoxia inh) | PrP 5UTR single 62
Cc1ccc(S(=O)(=O)N(C)C[C@H]2Oc3ccc(NC(=O)Cc4cn(C)c5ccccc45)cc3C(=O)N([C@H](C)CO)C[C@@H]2C)cc1	none (no result: FadD28 FP inh, Mtb hypoxia inh, PrP 5UTR inh, PriA SSB inh)
CN1C2CCC1/C(=C/c1ccccn1)C(=O)/C2=C\c1ccccn1	PrP 5UTR inh 78 | PrP 5UTR single 91
CCOc1ccc(S(=O)(=O)Nc2cc(OC)ccc2OC)cc1	PrP 5UTR inh 60 (no result: TcdB GH inh, BioA inh) | PrP 5UTR single 88
CC1CCCN(c2ncnc3c2cnn3-c2ccc(Cl)cc2)C1 (stereo unspecified)	PrP 5UTR inh 88 | PrP 5UTR single 84
COc1ccc(OC)c(NS(=O)(=O)c2ccc(N3CCCC3=O)cc2)c1	PrP 5UTR inh 60 (no result: TcdB GH inh, Mtb hypoxia inh) | PrP 5UTR single 90
CC(C)(C)C1C/C(=C/c2ccccn2)C(=O)/C(=C/c2ccccn2)C1 (stereo unspecified)	PrP 5UTR inh 92 (not shown: TcdB GH inh, Mtb hypoxia inh) | PrP 5UTR single 97
C(=N\Nc1nc2ccccc2[nH]1)/c1ccccc1	PrP 5UTR inh 55 (no result: Mtb hypoxia inh, PriA SSB inh) | PrP 5UTR single inactive
C[C@@H]1CN([C@H](C)CO)C(=O)c2cc(-c3cccnc3)cnc2O[C@H]1CN(C)C(=O)Nc1ccccc1	none (no result: FadD28 FP inh, Mtb hypoxia inh, PrP 5UTR inh, PriA SSB inh)
CCOc1ccc(Nc2nc(N)c3ccccc3n2)cc1	PrP 5UTR inh 56 (no result: Mtb hypoxia inh) | PrP 5UTR single inactive
Cn1cccc1/C=C1\SC(=S)N(NC(=O)c2ccccc2Cl)C1=O	none (no result: TcdB GH inh, Mtb hypoxia inh, BioA inh)
CCCCC(=O)Nc1cccc(-c2ccc3nncn3n2)c1	none
COc1ccc(/C=C/C(=O)c2cc(F)ccc2OC(=O)c2ccccc2OC)cc1OC	none (no result: BioA inh) | PrP 5UTR single inconclusive
Cc1cc(C(=O)Nc2nc3c(s2)CN(C)CC3)on1	none (no result: TcdB GH inh, FadD28 FP inh, Mtb hypoxia inh, PrP 5UTR inh, BioA inh)
Cc1ccc(SCCc2cc[n+](CC(=O)c3ccccc3)cc2)cc1	none (no result: BioA inh)
O=C(Nc1nc(-c2ccccc2)cs1)NC1CCCCC1	none (no result: TcdB GH inh, PrP 5UTR inh)
CCCCN=C[C@]12CCC(O)CC1(O)CCC1[C@@H]2CC[C@]2(C)[C@H](C3C=CC(=O)O3)CCC12O (stereo partly specified)	PrP 5UTR inh 83, PriA SSB inh 66 | PrP 5UTR single 78
CC(CC(=O)N(C)C1CCCCC1)S(=O)(=O)c1ccc2c(c1)NC(=O)CO2 (stereo unspecified)	none
COC(=O)c1ccc(NC(=O)CSc2ccc3nnc(-c4ccccn4)n3n2)cc1	none (no result: TcdB GH inh, FadD28 FP inh, Mtb hypoxia inh, PrP 5UTR inh, BioA inh)
CC(OC(=O)CCN=C1NS(=O)(=O)c2ccccc21)C(=O)NCc1ccccc1 (stereo unspecified)	PrP 5UTR inh 67 | PrP 5UTR single inactive
COc1ccc(-c2ccc3c(c2)[C@H]2[C@H](CCN2C(=O)NC2CCCCC2)[C@H](CO)N3C)cc1	none (no result: FadD28 FP inh, Mtb hypoxia inh, PrP 5UTR inh, PriA SSB inh)
O=C(Cn1cnc2c(OCc3ccccc3)ncnc21)N1CCN(c2ccccn2)CC1	none
COc1cc(CC(=O)N(c2ccccc2)c2nc(C)cs2)cc(OC)c1OC	PrP 5UTR inh 61 (no result: BioA inh) | PrP 5UTR single inactive
